The record followed here is PubChem BioAssay AID588345 (Broad Institute, 2011).

The structures appear in SMILES notation. Hit rate of the full screen: of about 1,300 compounds, about 850 (65%) were called active. About 1% were inconclusive and are not listed. The rule behind the calls is not given here. So high a share suggests a set chosen from earlier hits. A selection follows. Entries that show only a call come without a potency. Potency and affinity values are given separately.

For the experiment, the target named is Dual specificity tyrosine-phosphorylation-regulated kinase 1A (Rattus norvegicus) (UniProt Q63470). Briefly: Dyrk1A enzyme activity inhibition – biochemical, cherry-pick, plate reader, 2124-01, dose response (AID 588345). The conditions noted are these: Dyrk1A kinase biochemical assay; series mostly up to 12 µM.
As for `CCOC(=O)C1CCCN(c2c(NCCCN3CCCC(C)C3)c(=O)c2=O)C1` (stereo unspecified), the result was inactive.
The result for `CCCOc1ccc(/C=N/NC(=O)CN2CCCCC2)cc1` reads “inactive”.
With `COc1ccc(/C=C2\SC(N3CCc4ccccc4C3)=NC2=O)cc1`, the call was inactive.
Regarding `Cc1cccc(NC(=S)NN2CCN(C)CC2)c1`, the outcome was inactive.
The result for `O=C1[C@H]2[C@H](C=CC[C@H]2C(=O)N2CCOCC2)CCN1Cc1ccccc1` reads “inactive”; that for `CCOC(=O)C1CCCN(c2c(NCCN(C)Cc3ccccc3)c(=O)c2=O)C1` (stereo unspecified), “inactive”; that for `COCCN=C1N[C@@H](c2cccc(C(F)(F)F)c2)C(C(=O)OC)=C(C)N1Cc1ccccc1`, “inactive”.
As to `O=C1OCc2cccc3cccc1c23`, the result was inactive.
With `Nc1ncnc(N)c1N=Nc1ccccc1` the entry was “inactive”; with `CCN(CC)c1ccc(/C=C2\C(=O)c3ccc(C(=O)O)cc3C2=O)cc1`, “inactive”; with `CCOC(=O)C1=C(C)OC(N)=C(C#N)C1c1ccc(O)c(OC)c1` (stereo unspecified), “inactive”.
The result for `O=c1[nH]c(=S)[nH]c2sccc12` reads “inactive”; that for `O=C(COC(=O)c1cccs1)c1ccc2ccccc2c1`, “inactive”.
The result for `CCc1ccccc1NC(=O)C1CCCN(S(=O)(=O)c2ccc3c(c2)CC(C)N3C(C)=O)C1` (stereo unspecified) reads “inactive”; that for `CCOC(=O)C(Cc1ccc(O)cc1)NC(=O)CCc1c[nH]c2ccccc12` (stereo unspecified), “inactive”.
On to `CC(C)(C)[C@H]1C=C(C(=O)N2CCN(Cc3ccccc3)CC2)O[C@@H](OCCCCO)C1`, for which the call was inactive.
For the molecule `COc1ccc2c(Cl)c(C(=O)N/N=C/c3cccnc3)sc2c1`, the outcome was inactive.
With `COc1ccccc1NC(=S)N/N=C/c1ccc(O)cc1`, the outcome was inactive.
For the molecule `Cc1ccc(CN2CCN(c3ncccn3)CC2)o1`, the molecule was called inactive.
For `O=C1CCN(CCCc2ccccc2)CCN1[C@H](CO)c1ccccc1`, the result was inactive.
With `Oc1ccc(-c2nc3ncccn3c2Nc2ccc3c(c2)OCO3)cc1`, the call was inactive.
With `O=[N+]([O-])c1ccc(O)c(C=NNc2ccc(S(=O)(=O)O)cc2)c1` the entry was “inactive”; with `Cc1cccc2nc(-c3cccc(NC(=O)c4ccc(Cl)cc4)c3)cn12`, “inactive”; with `COc1ccc2c(c1)OC[C@H]1[C@H]2N2C(=O)CN(CC3CCCO3)C(=O)[C@@]2(C)[C@H]1c1ccccc1` (stereo partly specified), “inactive”.
For the molecule `COc1ccccc1-c1sc2ccccc2c1C#Cc1ccc(N(C)C)cc1`, the result was inactive.
In the case of `O=C(O)c1cc(N/N=C/c2c(O)ccc3ccccc23)ccc1Cl`, the molecule was classed as inactive.
The result for `N#Cc1c2ccc(O)cc2n2ccccc12` reads “inactive”; that for `COc1cccc(-c2noc(N)c2C#N)c1`, “inactive”; that for `COc1ccc2c(c1)CCc1cn3nc(C)cc3nc1-2`, “inactive”.
With `COc1ccc2c(c1)CCc1cc(C(=O)O)sc1-2`, the call was inactive.
With `COC(=O)c1sc2cnccc2c1N`, the result was inactive.
The result for `Brc1ccccc1C1=Nn2c(nnc2-c2ccccc2)SC1` reads “inactive”; that for `COc1ccc(OC)c(C2=Nn3c(nnc3-c3ccco3)SC2)c1`, “inactive”; that for `CCOC(=O)C1CCCN(c2c(N3CCN(C4CCCCC4)CC3)c(=O)c2=O)C1` (stereo unspecified), “inactive”.
For `CC(C)Oc1ccc(C2CNC(=O)C2)cc1` (stereo unspecified), the call was inactive.
Turning to `COC(=O)c1[nH]c2cc(OC)ccc2c1N`, the outcome was inactive.
With `COC(=O)c1c(-c2ccc(S(C)(=O)=O)cc2)sc2ccc(OC)cc12` the entry was “inactive”; with `Cc1ccc2c(c1)N(CC(=O)NC1CCCCC1)C(=O)c1cccnc1O2`, “inactive”.
The result for `COc1cccc(Cn2nnc(C(=O)NCCc3ccc(Cl)cc3)c2N)c1` reads “inactive”; that for `CCCCN(CC)CCCNC(=O)c1cc2cc3ccc(OC)cc3nc2o1`, “inactive”.
For `CCN1CCN(CCCNC(=O)c2cc3cc4ccc(OC)cc4nc3o2)CC1`, the molecule was called inactive.
With `COc1ccc2cc3cc(C(=O)NCCCN4CCC(C)CC4)oc3nc2c1` the entry was “inactive”.
With `COCCNC(=O)c1cc2cc3ccc(OC)cc3nc2o1` the entry was “inactive”.
With `O=S1(=O)N=C(N(Cc2cccs2)c2ccc(O)cc2)c2ccccc21` the entry was “inactive”.
In the case of `CCCCC(=O)Nc1cc(Cl)ccc1C(=O)O`, the molecule was called inactive.
With `CC(C)CC(NC(=O)C1CCC(C)CC1)C(=O)Nc1ccc2c(c1)OCCO2` (stereo unspecified) the entry was “inactive”.
`O=C(O)c1cc2ccccc2c2cc(Br)ccc12`: the molecule was classed as inactive.
The result for `CCOCC(=O)Nc1nc2c(s1)C(=O)CC(C)(C)C2` reads “inactive”; that for `O=C1CCCc2c1cc(C(=O)NCCCN1CCOCC1)c(=O)n2-c1ccc(Cl)cc1`, “inactive”; that for `CCOc1ccccc1C(=O)Nc1ccccc1C(N)=O`, “inactive”.
The result for `c1ccc2c(-c3nc(C4CCCCC4)no3)cc(-c3ccncc3)nc2c1` reads “inactive”.
With `O=C(O)/C=C/c1ccc2noc(-c3ccccc3)c2c1` the entry was “inactive”; with `O=C(/C=C/c1ccccc1)Nc1cccc(C(=O)NC2CC2)c1`, “inactive”; with `COc1cccc(C(=O)NNC(=O)/C=C/c2ccccc2)c1`, “inactive”.
Take `Nc1nonc1-n1nnc(C(=O)N/N=C\c2ccncc2)c1CN1CCCCC1`: the result was inactive.
With `COc1cc2cnc(-c3ccccc3)c(-c3ccc([N+](=O)[O-])cc3)c2cc1OC` the entry was “inactive”; with `COC(=O)CSc1nc(N)c(C#N)c(C(C)C)c1C#N`, “inactive”; with `COc1ccc2nc3c(cc2c1)c(NC(=O)C1CCCO1)nn3CC(C)C` (stereo unspecified), “inactive”.
The result for `N#Cc1nc(-c2cccs2)oc1NCc1ccccc1Cl` reads “inactive”; that for `Cc1cccc(Cl)c1OCCCCn1ccnc1`, “inactive”.
The result for `c1cncc(-c2nc(NCCCn3ccnc3)c3ccccc3n2)c1` reads “inactive”.
`COc1cc(O)c2c(=O)c3c(O)ccc(O)c3oc2c1`: the molecule was called inactive.
The result for `O=C(NN1C(=O)/C(=C/c2ccc(O)c([N+](=O)[O-])c2)SC1=S)c1ccccc1Cl` reads “inactive”; that for `CCCCOc1cccc(C(=O)NC(=S)Nc2ccc(Cl)c(C(=O)O)c2)c1`, “inactive”.
The result for `c1ccc(Cc2nnc3sc(-c4ccc5c(c4)OCCO5)nn23)cc1` reads “inactive”; that for `CCC(=O)Nc1nc(-c2ccc3c(c2)OCCO3)cs1`, “inactive”; that for `CC(C)c1nnc(NC(=O)Cn2nc(-c3ccc4c(c3)OCCO4)ccc2=O)s1`, “inactive”.
The result for `CSCC(=O)Nc1nc(-c2ccc3c(c2)OCCO3)cs1` reads “inactive”; that for `Cn1nnnc1Sc1ncnc2scc(-c3ccc[nH]3)c12`, “inactive”.
In the case of `COCCCN(C(C)=O)c1nc(-c2ccc(OC)cc2)cs1`, the molecule was called inactive.
Take `CCCn1cnc2scc(-c3ccc(OC)cc3)c2c1=O`: the call was inactive.
With `COc1cc(CO)cc(Br)c1OCc1cccnc1` the entry was “inactive”; with `COc1cccc(/C=N/n2c(COc3ccccc3)n[nH]c2=S)c1O`, “inactive”.
`COC(=O)C1=C(C)N(CCCC(=O)O)C(=O)NC1c1ccc(Cl)cc1` (stereo unspecified): the molecule was classed as inactive.
`COc1ccc(-n2c(C)nc3cc(C(=O)NCc4ccc5c(c4)OCO5)ccc32)cc1`: the molecule was classed as inactive.
With `COc1ccc(-n2c(C)nc3cc(C(=O)NCc4ccco4)ccc32)cc1` the entry was “inactive”; with `Cc1cccc(-n2nc3c(c2NC(=O)CCC2CCCCC2)CS(=O)C3)c1C` (stereo unspecified), “inactive”; with `Cc1noc(NS(=O)(=O)c2ccc(N/C=C\C(=O)c3ccc(Br)cc3)cc2)c1C`, “inactive”.
As for `COc1ccc(C(=O)Nc2nc3ccccc3[nH]2)cc1S(=O)(=O)N1CCOCC1`, the result was inactive.
The result for `C=CCN1C(=O)/C(=C/c2ccccc2)S/C1=N/c1nccs1` reads “inactive”.
The result for `CC(C)(C)NC(=O)C(=O)NC(=O)c1c(F)cccc1Cl` reads “inactive”.
The result for `O=C(c1ccc2c(c1)OCCCO2)N1CCCCC1` reads “inactive”; that for `CC(NC(=O)COC(=O)c1ccc([N+](=O)[O-])s1)c1ccccc1` (stereo unspecified), “inactive”; that for `C=CCOC(=O)C1=C(C)NC(=O)NC1c1ccc(Cl)cc1` (stereo unspecified), “inactive”.
`COC(=O)c1nn(-c2ccc3c(c2)OCO3)cc1O`: the outcome was inactive.
As for `CCOC(=O)C1=C(C)OC(N)=C(C#N)C1c1cc2c(cc1Br)OCO2` (stereo unspecified), the molecule was called inactive.
The result for `C=CCc1ccc(OCCOc2ccc(/C=N/n3cnnc3)cc2OCC)c(OC)c1` reads “inactive”.
With `Cc1ccccc1C(=O)N1CCN(c2ccc(NC(=O)c3cccc(OC(C)C)c3)cc2)CC1` the entry was “inactive”.
With `O=C(Nc1ccc(Cl)cc1)c1csc(-c2ccncc2)n1` the entry was “inactive”.
Turning to `O=C(Nc1ccc(F)cc1F)c1csc(-c2ccncc2)n1`, the outcome was inactive.
On to `c1ccc(-c2nnc3sc(Cc4cccs4)nn23)cc1`, for which the result was inactive.
As to `COC(=O)[C@]1(CC(C)C)N[C@H](c2ccc(-c3cccc(Cl)c3)cc2)[C@@H]2C(=O)N(C)C(=O)[C@@H]21`, the molecule was classed as inactive.
Regarding `Cc1cccc(CNc2ncnc3ccc(-c4ccoc4)cc23)c1`, the molecule was classed as inactive.
The result for `CN(C)/C=C1/Oc2c(ccc3ccccc23)C1=O` reads “inactive”; that for `COc1cc(-c2cn(S(=O)(=O)c3cccc4nsnc34)nc2N)cc(OC)c1OC`, “inactive”; that for `CCn1c2ccccc2c2cc(/C=N/O)ccc21`, “inactive”.
The result for `Cc1ccccc1NC(=O)CSc1[nH]c(=O)cc(C)c1C#N` reads “inactive”; that for `CCN1CCN(Cc2ccc(NC(=O)c3ccc(C)c(NC(=O)c4csc(-c5ccncc5)n4)c3)cc2C(F)(F)F)CC1`, “inactive”.
The result for `Cn1c(-c2ccccc2)c(C=O)c2ccccc21` reads “inactive”.
For the molecule `Cc1ccccc1NC(=O)C1CCCN1S(=O)(=O)c1ccc2c(c1)n(C)c(=O)c(=O)n2C` (stereo unspecified), the outcome was inactive.
Turning to `Cc1ccc(S(=O)(=O)/N=C2\C=C(Nc3cccc(C(=O)O)c3)C(=O)c3ccccc32)c(C)c1`, the outcome was inactive.
Consider `CCOC(=O)C[C@H]1c2cc(C(F)(F)F)ccc2S(=O)(=O)N1C(C)C`, for which the outcome was inactive.
The result for `COc1ccc(-c2nn(-c3ccccc3)cc2CO)cc1` reads “inactive”; that for `Cc1nc2c(c3c1[nH]c1ccccc13)C(=O)CC(C)(C)C2`, “inactive”.
The result for `CN(C)S(=O)(=O)c1ccc(Cl)c(C(=O)Nc2cccc3ncccc23)c1` reads “inactive”; that for `OCC[C@@H]1C[C@H](O)[C@@H](O)[C@@]2(CCc3ccccc3CO2)O1`, “inactive”; that for `CC(=O)c1cccc(NC(=O)Nc2cccs2)c1`, “inactive”.
With `COC(=O)c1cc(NC(=O)Nc2cccc(Cl)c2)ccc1Cl` the entry was “inactive”; with `COc1ccc(S(=O)(=O)N(C)C[C@H]2Oc3ccc(NS(=O)(=O)c4cccs4)cc3CC(=O)N([C@H](C)CO)C[C@H]2C)cc1`, “inactive”.
Turning to `CCOc1ccc(C2CC(c3cccc(OC)c3)Nc3nc(N)nn32)cc1` (stereo unspecified), the molecule was called inactive.
The result for `N#C/C(=C\c1ccc(O)c(O)c1)C(=O)NCCc1ccccc1` reads “inactive”.
